BAZ2B inh = inhibitors of human BAZ2B bromodomain; AlphaScreen BAZ2B-H3K14Ac peptide displacement; 360,000 compounds, 4.4% hits; Potency, µM (highest dose often 114 µM), for the others: top-dose activity change, negative = inhibition, usual class: inhibitors; AID 504333; further: potency means the concentration at half of the fitted maximal effect; on the % scale 0 is the no-effect control and ±100 the full control effect; nearly all actives have a fitted effect of over 60% in size
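Protein-peptide AlphaScreen: BAZ2B 50 nM, b-H3K14Ac 50 nM, 1x PBS pH 7.4 + 0.01% Tween-20. Preincubation 30 min RT; cpd 30 min RT (top 110 uM); beads 20 min RT, light-protected.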
JMJD2A Tudor inh = blocks the human JMJD2A Tudor domain; Potency, µM (doses to about 114 µM), inactives show at the top dose activity change, negative = inhibition, usual class: inhibitors; 390,000 compounds, 4.4% hits; O75164; AlphaScreen JMJD2A-Tudor / H3K4me3 peptide binding; AID 504339; further: potency means the concentration at half of the fitted maximal effect; on the % scale 0 is the no-effect control and ±100 the full control effect; nearly all actives have a fitted effect of over 50% in size
TDP1 block = blocks human tyrosyl-DNA phosphodiesterase 1; Q9NUW8; recombinant TDP1, AlphaScreen DNA substrate cleavage; Potency, µM (top dose mostly 130 µM), inactives show at the highest dose activity change, negative = inhibition, hits mostly inhibitors; 350,000 compounds, 0.28% hits; further: potency means the concentration at half of the fitted maximal effect; on the % scale 0 is the no-effect control and ±100 the full control effect; nearly all actives have a fitted effect of over 40% in size
Target sequence (Q9NUW8 whole entry, looked up): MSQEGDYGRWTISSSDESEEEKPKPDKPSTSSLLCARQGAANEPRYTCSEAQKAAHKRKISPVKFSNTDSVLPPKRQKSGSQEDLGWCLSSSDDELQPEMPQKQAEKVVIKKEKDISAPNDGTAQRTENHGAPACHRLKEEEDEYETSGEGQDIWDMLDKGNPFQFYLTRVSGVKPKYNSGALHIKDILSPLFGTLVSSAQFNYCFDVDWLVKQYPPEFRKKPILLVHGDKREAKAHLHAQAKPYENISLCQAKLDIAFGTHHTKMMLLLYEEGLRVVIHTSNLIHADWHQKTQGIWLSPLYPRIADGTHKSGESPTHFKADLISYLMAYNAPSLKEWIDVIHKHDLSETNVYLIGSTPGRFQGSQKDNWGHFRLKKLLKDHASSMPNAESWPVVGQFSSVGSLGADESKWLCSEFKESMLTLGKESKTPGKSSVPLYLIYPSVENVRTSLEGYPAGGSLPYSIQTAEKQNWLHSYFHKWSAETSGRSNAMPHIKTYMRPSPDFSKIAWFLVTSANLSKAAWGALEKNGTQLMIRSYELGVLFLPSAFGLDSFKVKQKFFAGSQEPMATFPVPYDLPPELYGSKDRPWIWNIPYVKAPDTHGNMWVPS
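Here, a 5' biotin and 3' phosphotyrosine-FITC DNA oligonucleotide reports Tdp1 activity: intact substrate bridges AlphaScreen beads, while cleavage leaves a 3' phosphate and drops signal. All incubations at room temperature.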
Six1-Eya2 inh = Six1/Eya2 interaction inhibition; Q15475+O00167; AlphaScreen GST-Six1/His-Eya2 binding, biochemical; hits give low values; activity change, % (test concentration not listed); 360,000 compounds, 0.56% hits; AID 651725; in the data active means activity change below about -65%; inconclusive means mostly about -30% to -63%; further: on the % scale 0 is the no-effect control and ±100 the full control effect
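Homogeneous AlphaScreen proximity assay pairing GST-Six1 with His-tagged Eya2 (added as 5X mix: 250 nM and 500 nM) in 50 mM Tris pH 8.0, 300 mM NaCl, 1 mM TCEP. Glutathione donor and nickel acceptor beads; 1 h, 37 °C, dark.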
CtBP-E1A blk = inhibitors of CtBP/E1A interaction; AlphaScreen GST-E1A/His-CtBP binding, 1536-well; hits give low values; activity change, % (test concentration not listed); 340,000 compounds, 0.49% hits; in the data active means activity change below about -65%; inconclusive means mostly about -30% to -63%; further: on the % scale 0 is the no-effect control and ±100 the full control effect
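GST-E1A and His-tagged CtBP (125 nM each as 5X stock) were preincubated with pin-transferred compound for 2 h at 37 °C in the dark, then glutathione donor and nickel acceptor beads were added for 1 h before AlphaScreen reading.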
HP1b binding inh = HP1-beta chromodomain-methylated histone interaction inhibition; P83916; AlphaScreen HP1-beta / biotin-H3K9me3 peptide binding; Potency, µM (top dose mostly 114 µM), inactives show top-dose activity change, negative = inhibition, usual class: inhibitors; 390,000 compounds, 0.56% hits; AID 540317; further: potency means the concentration at half of the fitted maximal effect; nearly all actives have a fitted effect of over 70% in size
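HP1-beta protein (50 nM final) preincubated 30 min at room temperature with biotinylated H3(1-18)K9me3 peptide (50 nM) in PBS pH 7.4, 0.01% Tween-20, then compound added for 30 min. AlphaScreen streptavidin donor/nickel chelate acceptor beads (10 ug/mL final), 30 min dark, luminescence read.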
Starred values were filed as active, the others as inactive; ? = inconclusive; / = not tested or not shown; ! = repeats disagree; [ ] = remark or other dose. Sampled rows, rich in hits. Any-hit rate of the full collection: about 5.3%. Unless noted, the call rests on the fitted dose curve; in most records, active means well fitted inhibition curve with a large enough effect; inconclusive means small, poorly fitted or top-dose-only effect; inactive means no such curve, though single readings can be large or run the other way.

SMILES	BAZ2B inh	JMJD2A Tudor inh	TDP1 block	Six1-Eya2 inh	CtBP-E1A blk	HP1b binding inh
O=S(=O)(c1ccc2nc(Nc3ccc(Br)cc3F)ccc2c1)N1CCCC1	-16%	-6%	0%	/	/	38%
CCN=c1scc(C)n1/N=C/c1ccc(O)c(O)c1O	22µM*	45µM*	6%	?	?	?
C=CCOc1ccc(/C(O)=C2/C(=O)C(=O)N(CCCn3ccnc3)C2c2ccco2)cc1 (stereo unspecified)	50µM*	?	/	0	/	18%
Cc1cc(C)cc(NC(=O)c2nccnc2C(=O)O)c1	?	79µM*	-12%	2	3	6%
CC(=O)c1ccc(N2CCN(S(=O)(=O)c3ccc(-c4coc(C)n4)cc3)CC2)cc1	-17%	-23%	9%	/	/	29%[57 µM]
COc1ccc(N2CCN(C(=O)Cn3cnc4nc5c(cc4c3=O)CCCC5)CC2)cc1	-19%	1%	3%	/	/	20%[57 µM]
C=CCn1c(SCC(=O)NCCC2=CCCCC2)nc2ccc(Cl)cc2c1=O	-2%	28µM*	2%	1	2	?
Cc1cc2c(s1)c1cnn(Cc3ccc(C(C)C)cc3)c(=O)c1n2C	/	-3%	-3%	/	/	/
CCOc1ccc(C2C(C(=O)Nc3ccc(OC)cc3)=C(C)Nc3nc(SCc4ccc(Cl)cc4)nn32)cc1 (stereo unspecified)	32%	4%	-3%	/	/	47%
Cc1ccc2c(C)c(C(=O)N(Cc3ccc(N(C)C)cc3)Cc3ccco3)oc2c1C	10µM*	18µM*	11%	/	/	-25%
Cc1ccc(N=C2NC(=O)/C(=C/C=C/c3ccco3)S2)cc1	16µM*	35µM*	-6%	?	-5	?
COc1cc(F)c(S(=O)(=O)N2CCN(S(=O)(=O)c3ccco3)CC2)c(F)c1	/	-20%	-16%	/	/	/
CCOC(=O)C1=C(C)Nc2nc(=S)[nH]n2C1c1ccc(Cl)cc1 (stereo unspecified)	-29%	16µM*	4%	-4	/	?
COc1ccc(CC(=O)N/N=C\c2cc(Br)c(O)c(Br)c2)cc1	-25%	-15%	9%	-10	4	17%
CCOc1ccc(OCCn2c(=S)[nH]c3ccccc32)cc1	50µM*	?	/	7	/	?
O=C(NNc1ccc(F)cc1F)c1c(F)cccc1Cl	-2%	-14%	-6%	7	5	-4%
CCn1c(SCC(=O)NC(=O)NC(C)(C)C)nc2ccccc21	-4%	11µM*	2%	3	-12	?
COc1ccccc1CN1CCCC(C(=O)N(C)Cc2ccccc2)C1 (stereo unspecified)	0%	3.2µM*	1%	0	7	?
O=C(O)c1ccc(NS(=O)(=O)c2ccc3c(c2)C2C=CCC2C(c2ccccc2F)N3)cc1 (stereo unspecified)	50µM*	?	/	-17	-5	5%
C[C@@](Cc1ccc(O)c(O)c1)(NN)C(=O)O	5%	79µM*	?	5	-6	?
Clc1ccc(OCCCN2CCCCC2)c(Br)c1	79µM*	4µM*	-1%	3	0	?
CC/C(=C(/c1ccccc1)c1ccc(OCCN(C)C)cc1)c1ccccc1	/	/	14%	/	/	/
COc1ccccc1CN1COc2ccc3c(oc(=O)c4ccccc43)c2C1	5µM*	?	7%	/	/	21%
O=C(CSc1nc2ccc(S(=O)(=O)N3CCOCC3)cc2[nH]1)N1CCOCC1	-37%	79µM*	-1%	1	10	?
Cc1nc2ccc3nc(NC(=O)c4ccc5c(c4)OCCO5)sc3c2s1	-7%	-31%	89µM*	31	16	55%
SMILES	BAZ2B inh	JMJD2A Tudor inh	TDP1 block	Six1-Eya2 inh	CtBP-E1A blk	HP1b binding inh
Cc1ccc(S(=O)(=O)NC(CC(=O)NCC2CCCO2)c2ccco2)cc1 (stereo unspecified)	-5%	4.5µM*	3%	10	3	7%
Cc1cc(/C=C2/C(=N)N3C(=NC2=O)SN=C3S(C)(=O)=O)c(C)n1-c1ccc(F)cc1	/	-24%	7%	-6	/	16%
Cc1ccc(N/N=C(\C#N)C(N)=S)cc1C	45µM*	?	5%	-6	/	-18%
Cc1ccc(C(=O)Nc2nnc(-c3ccco3)o2)cc1C	?	-5%	5%	-22	-14	37%
O=C1CCCC2=C1C(c1ccc(O)c(O)c1)c1c(ccc3ncccc13)N2 (stereo unspecified)	45µM*	-19%[11.4 µM]	/	-20	/	?
COc1cc(C(=O)N=c2sc3ccccc3n2C)cc(OC)c1OC	-10%	50µM*	-8%	-1	/	18%
Cc1cc(C(=O)COC(=O)CCc2nc3ccccc3s2)c(C)n1C	50µM*	?	3%	-12	-22	-12%
O=c1[nH][nH]c(C(F)(F)F)c1C=Nc1cccc(Cl)c1	-4%	-19%	6%	-3	1	23%
CC1=CC(C)(C)Nc2ccc(OC(=O)CN3C(=O)c4cccc5cccc(c45)C3=O)cc21	50µM*	?	8%	-17	-27	-21%
Cc1cc(C)c2c(=O)cc(C(=O)NCc3ccc(S(N)(=O)=O)cc3)oc2c1	29%	-7%	4%	/	/	63%
NCCC(=O)Nc1cccc(-c2nn3c(=O)cc(N4CCNCC4)nc3s2)c1	/	-29%	/	/	/	/
O=C(CCc1nc2sc3c(c2c(=O)[nH]1)CCCC3)NCCc1ccccc1	?	-20%	-2%	-1	-24	4%
Cc1cccc(NC(=O)CN2C(=O)S/C(=C\c3ccccn3)C2=O)c1	4%	-14%	1%	18	/	69%
O=[N+]([O-])c1ccc(NN=Cc2ccccc2O)nc1	/	-24%	/	-78*	-79*	23%
Cc1cccc(NC(=O)CN2C(=O)N/C(=C\c3cccn3-c3cccc(C(=O)O)c3)C2=O)c1	56µM*	-28%	/	-19	3	-30%
CN(C)c1ccc(P(=O)(OC2CCCCC2)C(O)c2ccccn2)cc1 (stereo unspecified)	45µM*	?	8%	-16	-3	41%
CC1CC(C)CN(CC(=O)N2CCOCC2)C1 (stereo unspecified)	50µM*	25µM*	-12%	10	/	-20%
O=C(Nc1ccc(Cl)cc1Cl)c1cc(S(=O)(=O)NCc2ccc3c(c2)OCO3)ccc1F	1%	-19%	/	/	/	22%
O=C(CCc1nc2ccccc2c(=O)[nH]1)OCC(=O)N1CCc2ccccc21	-16%	-1%	-1%	2	-10	23%
CCC(=O)Nc1ccc(OCc2cc(C3Nc4ccccc4C(=O)N3Cc3ccccc3)ccc2OC)cc1 (stereo unspecified)	/	-35%	1%	/	/	/
CCOC(=O)c1c(N2C(=O)CC(Sc3ccccc3C(=O)O)C2=O)sc2c1CCCC2 (stereo unspecified)	50µM*	?	-11%	-28	-11	8%
Cc1ccc(C)c(-n2c(N)c(C#N)c3nc4ccccc4nc32)c1	-1%	-14%	1%[12.3 µM]	/	/	26%
C#CCOCCOCCOCCNc1nc(N2CCN(C(=O)CCCCCCCCCCNC(=O)[C@H](CCCCN)n3cc(CCO)nn3)CC2)nc(N2CCN(C(=O)CCCCCCCCCCNC(=O)[C@H](CCCCN)n3cc(CCO)nn3)CC2)n1	5%	89µM*	14%	0	-1	?
